Measurements as given in ChEMBL document CHEMBL3988442, “University of Dundee, Small-Polar-MMV Screening Library” (2021).
Values joined by “and” are separate entries in the source; they are usually repeats but may differ in a detail not shown here. Equal values may be shown once. For some assays here: Results with a measured potency or affinity are listed apart.

How the values were obtained:
Set-up in all cases: scale not given: direction of the effect not stated beside the values
[1] = biological target: Protein translocase subunit SecA (Escherichia coli (strain K12)) (UniProt P10408); experiment: Assay to Identify E. coli SecA ATPase Inhibitors; format: functional; conditions: 30 µM
Sequence of Protein translocase subunit SecA (Escherichia coli (strain K12)) (P10408 whole entry): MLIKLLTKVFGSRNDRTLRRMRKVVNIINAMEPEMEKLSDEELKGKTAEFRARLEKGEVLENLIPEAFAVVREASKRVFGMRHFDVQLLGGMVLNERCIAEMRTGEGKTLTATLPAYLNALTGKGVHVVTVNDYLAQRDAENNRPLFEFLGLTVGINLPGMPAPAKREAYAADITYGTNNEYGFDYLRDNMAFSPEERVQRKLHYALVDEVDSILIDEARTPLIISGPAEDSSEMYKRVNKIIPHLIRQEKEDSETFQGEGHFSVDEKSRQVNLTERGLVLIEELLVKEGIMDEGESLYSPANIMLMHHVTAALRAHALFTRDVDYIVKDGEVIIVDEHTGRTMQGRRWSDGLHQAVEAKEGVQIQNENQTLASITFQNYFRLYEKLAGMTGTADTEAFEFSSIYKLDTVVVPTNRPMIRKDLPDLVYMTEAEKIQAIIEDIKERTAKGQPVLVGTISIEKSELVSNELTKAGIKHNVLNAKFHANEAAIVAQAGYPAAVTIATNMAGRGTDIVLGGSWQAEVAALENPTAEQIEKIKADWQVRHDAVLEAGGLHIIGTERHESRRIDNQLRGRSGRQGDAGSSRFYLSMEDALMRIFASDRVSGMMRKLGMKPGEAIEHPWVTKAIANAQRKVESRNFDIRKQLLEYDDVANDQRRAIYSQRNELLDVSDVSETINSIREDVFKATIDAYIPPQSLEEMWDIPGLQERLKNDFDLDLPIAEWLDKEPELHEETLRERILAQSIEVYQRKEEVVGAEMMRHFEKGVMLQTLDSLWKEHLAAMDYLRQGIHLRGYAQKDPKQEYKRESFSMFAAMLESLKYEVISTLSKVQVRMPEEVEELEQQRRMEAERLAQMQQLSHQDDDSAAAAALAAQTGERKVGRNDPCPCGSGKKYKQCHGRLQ

[2] = biological target: T1, Ubiquitin-activating enzyme e1, putative (Leishmania donovani (strain BPK282A1)) (UniProt E9BSI1); experiment: Leishmania donovani Ubiquitin Activating Enzyme (LdE1); format: functional; conditions: 30 µM
T1 sequence (whole entry): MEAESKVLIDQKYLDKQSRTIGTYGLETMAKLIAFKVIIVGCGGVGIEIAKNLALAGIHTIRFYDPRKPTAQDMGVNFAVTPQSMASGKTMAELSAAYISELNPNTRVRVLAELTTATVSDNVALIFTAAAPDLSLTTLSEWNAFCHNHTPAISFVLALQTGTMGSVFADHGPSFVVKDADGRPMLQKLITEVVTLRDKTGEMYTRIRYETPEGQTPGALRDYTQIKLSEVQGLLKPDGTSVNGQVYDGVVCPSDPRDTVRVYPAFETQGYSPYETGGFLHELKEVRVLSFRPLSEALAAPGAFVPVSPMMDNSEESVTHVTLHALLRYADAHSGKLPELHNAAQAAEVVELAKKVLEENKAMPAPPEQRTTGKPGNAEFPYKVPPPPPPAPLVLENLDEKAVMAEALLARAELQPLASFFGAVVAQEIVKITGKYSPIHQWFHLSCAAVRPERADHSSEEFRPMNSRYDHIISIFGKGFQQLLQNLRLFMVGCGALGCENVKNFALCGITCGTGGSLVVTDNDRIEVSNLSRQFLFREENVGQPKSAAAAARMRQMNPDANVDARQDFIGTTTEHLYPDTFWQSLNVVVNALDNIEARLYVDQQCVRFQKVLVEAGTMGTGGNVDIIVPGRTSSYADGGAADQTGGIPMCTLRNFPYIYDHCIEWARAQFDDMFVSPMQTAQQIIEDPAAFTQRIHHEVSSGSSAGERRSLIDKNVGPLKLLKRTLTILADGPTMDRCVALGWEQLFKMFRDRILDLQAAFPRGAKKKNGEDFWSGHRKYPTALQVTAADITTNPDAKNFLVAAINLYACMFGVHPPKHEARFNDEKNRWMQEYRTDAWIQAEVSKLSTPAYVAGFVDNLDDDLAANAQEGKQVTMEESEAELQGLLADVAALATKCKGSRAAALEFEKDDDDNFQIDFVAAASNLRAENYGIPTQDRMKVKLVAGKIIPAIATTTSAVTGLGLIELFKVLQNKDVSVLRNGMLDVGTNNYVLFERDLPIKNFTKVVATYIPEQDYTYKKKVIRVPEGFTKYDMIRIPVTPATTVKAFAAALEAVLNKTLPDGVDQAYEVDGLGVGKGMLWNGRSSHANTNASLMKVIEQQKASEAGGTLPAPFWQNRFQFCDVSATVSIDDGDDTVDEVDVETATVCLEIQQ

[3] = biological target: AMP-activated protein kinase, AMPK (Homo sapiens) (UniProt P54646+O43741+P54619+Q9UGJ0+Q9Y478+Q13131+Q9UGI9); experiment: AMP-dependent Kinase enzyme assay. An in vitro enzyme assay that detects ADP turnover that is directly proportional to AMPK activity. This uses naive AMPK that is activated during the assay with MK-8722; format: functional; conditions: 30 µM
[4] = biological target: Sialic acid-binding Ig-like lectin 9 (Homo sapiens) (UniProt Q9Y336); experiment: Hs-Siglec9 ALPHAscreen SOP 20170721; conditions: 10 µM
Sequence of Sialic acid-binding Ig-like lectin 9 (Homo sapiens) (Q9Y336 whole entry): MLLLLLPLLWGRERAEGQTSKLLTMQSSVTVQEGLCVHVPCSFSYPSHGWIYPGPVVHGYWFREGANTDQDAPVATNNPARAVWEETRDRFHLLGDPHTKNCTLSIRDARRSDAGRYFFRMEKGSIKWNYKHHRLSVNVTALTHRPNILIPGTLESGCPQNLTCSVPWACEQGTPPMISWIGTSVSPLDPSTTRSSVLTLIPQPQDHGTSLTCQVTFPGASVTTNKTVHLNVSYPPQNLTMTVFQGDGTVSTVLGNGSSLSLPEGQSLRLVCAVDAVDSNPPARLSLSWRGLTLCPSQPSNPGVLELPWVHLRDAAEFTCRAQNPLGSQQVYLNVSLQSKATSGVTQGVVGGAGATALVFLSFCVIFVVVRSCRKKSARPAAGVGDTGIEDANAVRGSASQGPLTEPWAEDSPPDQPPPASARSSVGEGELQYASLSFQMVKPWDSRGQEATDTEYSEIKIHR

Trypanosoma cruzi = experiment: Trypanosoma cruzi phosphomannomutase and mannose-1-phosphate guanylyltransferase assay; format: functional; conditions: 10 µM
[5] = biological target: T2, Arginase-2, mitochondrial (Homo sapiens) (UniProt P78540); experiment: in vitro enzyme assay to detect the production of urea directly proportional to the activity of Arginase II; format: functional; conditions: 33.3 µM; note: in the data most compounds retested in dose-response had high values
T2 sequence (whole entry): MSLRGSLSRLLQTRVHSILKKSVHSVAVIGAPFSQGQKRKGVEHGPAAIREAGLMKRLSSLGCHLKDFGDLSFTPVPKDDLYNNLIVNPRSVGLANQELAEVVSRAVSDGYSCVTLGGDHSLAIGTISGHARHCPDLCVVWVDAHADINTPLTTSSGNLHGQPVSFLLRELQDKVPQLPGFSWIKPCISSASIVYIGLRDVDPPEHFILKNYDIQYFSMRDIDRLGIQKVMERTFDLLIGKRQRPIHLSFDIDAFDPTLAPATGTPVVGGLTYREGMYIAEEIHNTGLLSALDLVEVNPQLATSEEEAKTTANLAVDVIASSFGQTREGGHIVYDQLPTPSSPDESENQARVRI

[6] = biological target: T3, Proteasome subunit beta (Trypanosoma cruzi) (UniProt O96673); experiment: Trypanosoma cruzi proteasome chymotrypsin-like activity (TcProtChymo) assay.; note: in the data most compounds retested in dose-response had high values; format: functional; conditions: 9.37 µM
T3 sequence (whole entry): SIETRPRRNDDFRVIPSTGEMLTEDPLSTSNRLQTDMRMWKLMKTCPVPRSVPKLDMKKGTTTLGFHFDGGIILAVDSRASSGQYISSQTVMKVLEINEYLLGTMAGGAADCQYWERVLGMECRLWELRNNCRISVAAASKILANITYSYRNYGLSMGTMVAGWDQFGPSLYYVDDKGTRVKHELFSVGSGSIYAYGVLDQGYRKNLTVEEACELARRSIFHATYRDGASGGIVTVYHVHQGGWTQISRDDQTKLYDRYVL

Homo sapiens = organism: Homo sapiens; experiment: To identify inhibition of the IFN signalling (Jak-Stat) pathway via expression of an eGFP reporter gene under the control of an IFN-stimulated response element (ISRE) containing MxA promoter.; format: functional; conditions: 30 µM
[7] = biological target: T4, Tyrosyl-tRNA synthetase, putative (Trypanosoma cruzi (strain CL Brener)) (UniProt Q4DSP6); experiment: Trypanosoma cruzi tyrosyl tRNA synthetase (TcYRS) _High Tyrosine SOP; format: functional; conditions: 30 µM; note: in the data most compounds retested in dose-response had high values
T4 sequence (whole entry): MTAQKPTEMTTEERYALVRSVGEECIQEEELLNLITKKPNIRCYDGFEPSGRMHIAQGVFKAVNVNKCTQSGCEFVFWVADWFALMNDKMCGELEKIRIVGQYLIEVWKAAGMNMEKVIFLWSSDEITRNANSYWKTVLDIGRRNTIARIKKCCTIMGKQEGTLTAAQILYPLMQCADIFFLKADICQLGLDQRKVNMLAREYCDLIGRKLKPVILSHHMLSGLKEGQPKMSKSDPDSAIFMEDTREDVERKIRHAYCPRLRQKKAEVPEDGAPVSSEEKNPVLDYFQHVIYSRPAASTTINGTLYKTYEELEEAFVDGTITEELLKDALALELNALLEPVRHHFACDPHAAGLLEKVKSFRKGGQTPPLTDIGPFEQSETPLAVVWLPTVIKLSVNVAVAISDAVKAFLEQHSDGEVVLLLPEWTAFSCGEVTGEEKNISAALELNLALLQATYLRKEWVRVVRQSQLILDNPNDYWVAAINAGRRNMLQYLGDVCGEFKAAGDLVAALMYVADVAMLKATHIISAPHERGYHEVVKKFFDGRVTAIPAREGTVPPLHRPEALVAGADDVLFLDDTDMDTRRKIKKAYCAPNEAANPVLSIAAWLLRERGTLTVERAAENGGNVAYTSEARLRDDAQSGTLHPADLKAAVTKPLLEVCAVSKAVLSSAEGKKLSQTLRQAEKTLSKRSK

[8] = biological target: T4, Tyrosyl-tRNA synthetase, putative (Trypanosoma cruzi (strain CL Brener)); experiment: Trypanosoma cruzi tyrosyl tRNA synthetase (TcYRS) SOP; format: functional; conditions: 30 µM
[9] = biological target: Chromo domain-containing protein 1 (Saccharomyces cerevisiae (strain ATCC 204508 / S288c) (Baker's yeast)) (UniProt P32657); experiment: ScCHD-1 Enzyme Inhibition Assay; format: functional; conditions: 30 µM; note: in the data most compounds retested in dose-response had high values
Sequence of Chromo domain-containing protein 1 (Saccharomyces cerevisiae (strain ATCC 204508 / S288c) (Baker's yeast)) (P32657 whole entry, the tested form may be a part): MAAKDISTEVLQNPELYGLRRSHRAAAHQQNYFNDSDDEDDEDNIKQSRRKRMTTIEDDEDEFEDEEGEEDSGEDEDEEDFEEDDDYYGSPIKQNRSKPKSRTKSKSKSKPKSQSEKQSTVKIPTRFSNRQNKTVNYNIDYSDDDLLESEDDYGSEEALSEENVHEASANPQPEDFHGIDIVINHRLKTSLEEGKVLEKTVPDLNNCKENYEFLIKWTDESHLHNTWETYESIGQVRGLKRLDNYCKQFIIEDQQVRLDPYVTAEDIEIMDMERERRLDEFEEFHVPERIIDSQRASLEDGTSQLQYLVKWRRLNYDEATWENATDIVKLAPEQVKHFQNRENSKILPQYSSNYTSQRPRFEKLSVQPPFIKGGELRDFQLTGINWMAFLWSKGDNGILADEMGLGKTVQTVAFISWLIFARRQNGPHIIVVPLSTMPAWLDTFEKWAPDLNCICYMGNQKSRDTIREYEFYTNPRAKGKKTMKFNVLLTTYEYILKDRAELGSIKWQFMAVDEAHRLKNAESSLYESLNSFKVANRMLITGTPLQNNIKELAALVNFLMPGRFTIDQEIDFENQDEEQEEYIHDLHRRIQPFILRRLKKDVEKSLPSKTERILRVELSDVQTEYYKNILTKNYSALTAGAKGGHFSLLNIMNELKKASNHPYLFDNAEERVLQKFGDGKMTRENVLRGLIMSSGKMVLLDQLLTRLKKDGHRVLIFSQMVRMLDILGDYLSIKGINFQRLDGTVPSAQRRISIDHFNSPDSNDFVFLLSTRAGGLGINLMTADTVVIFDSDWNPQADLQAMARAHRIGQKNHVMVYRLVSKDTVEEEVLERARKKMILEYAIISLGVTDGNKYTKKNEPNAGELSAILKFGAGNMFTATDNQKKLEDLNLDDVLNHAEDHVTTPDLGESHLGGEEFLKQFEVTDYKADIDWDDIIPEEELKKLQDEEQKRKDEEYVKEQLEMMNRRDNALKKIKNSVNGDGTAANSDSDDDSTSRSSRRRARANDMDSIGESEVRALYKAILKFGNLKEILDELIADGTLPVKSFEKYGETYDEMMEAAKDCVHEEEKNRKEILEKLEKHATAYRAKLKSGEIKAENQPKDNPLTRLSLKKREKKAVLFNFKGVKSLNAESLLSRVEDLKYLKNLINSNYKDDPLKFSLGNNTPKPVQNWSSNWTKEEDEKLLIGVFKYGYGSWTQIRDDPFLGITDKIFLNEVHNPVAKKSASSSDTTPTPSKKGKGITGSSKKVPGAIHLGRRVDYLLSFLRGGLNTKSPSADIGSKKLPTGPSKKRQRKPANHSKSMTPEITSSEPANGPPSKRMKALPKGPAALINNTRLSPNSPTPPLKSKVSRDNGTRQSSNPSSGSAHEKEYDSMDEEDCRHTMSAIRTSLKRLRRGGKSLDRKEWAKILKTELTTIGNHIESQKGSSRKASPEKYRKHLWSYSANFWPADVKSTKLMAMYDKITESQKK

N/A = experiment: Trypanosoma cruzi proteasome luciferase counter-screen; format: functional; conditions: 9.37 µM

SMILES | Percent Effect [1] [%] | Percent Effect [2] [%] | Percent Effect [3] [%] | Percent Effect [4] [%] | Percent Effect (Trypanosoma cruzi) [%] | Percent Effect [5] [%] | Percent Effect [6] [%] | Percent Effect (Homo sapiens) [%] | Percent Effect [7] [%] | Percent Effect [8] [%] | Percent Effect [9] [%] | Percent Effect (N/A)
CC(=O)Nc1nc(C2CCN(C(=O)c3cccnc3)CC2)cs1 | -6.73 | 21.3 | 0.538 | 3.28 | 2.36 | -2.56 | 12.1 | 5.76 | 5.32 | 19.2 | -2.51 | 
Cc1noc(C)c1-c1cncc(C2CCCN2Cc2ccncc2)n1 (stereo not given) | 1.38 | 1.35 | 12 | 8.81 | 0.79 | 0.696 | 6.08 | 32.8 | 2.15 | 1.3 | -9.13 | 
CCc1[nH]ncc1C(=O)N1CCCN(Cc2cnn(C)c2)CC1 | 0.347 | 15.6 | 6.03 | -6.37 | -0.0979 | 5.68 | 8 | 21.9 | 5.71 | 18.8 | -17.9 | 
Cc1ncc(CN(C)CC2CCCN2c2cccnn2)s1 (stereo not given) | -4.33 | 1.27 | -16.7 | 0.813 | 3.79 | -0.645 | 25.6 | 0.297 | 9.38 | 2.53 | -37.9 | 
O=C(c1ccncc1)N1CCC(c2nc(O)cc(-c3ccncc3)n2)C1 (stereo not given) | -4.75 | 21.3 | 0.106 | -1.99 | 0.984 | -2.1 |  | 4.05 | 6.38 | 14.1 | -6.07 | 6.33% and 4.26%
Cc1nn(C)c(C)c1C1COCCN1C(=O)c1n[nH]c2ccccc12 (stereo not given) | -1.74 | 18.2 | 2.92 | -4.32 | 6.74 | -0.712 |  | -8.49 | 5.83 | 21.9 | -7.82 | 17.2% and 17.5%
O=C1N(c2ccccc2)Cc2nc(=O)[nH]n21 | -6.16 | 9.33 | -6.52 | 1.33 | 1.38 | -3.35 | 12.2 | 8.42 | 4.23 | 10.3 | -10.1 | 
CSc1nccn1-c1cccc(C(=O)NCCCN2CCOCC2)c1 | -3.34 | 18.4 | 0.67 | -6.16 | 1.21 | -2.52 | 16.5 | 5.76 | 7.39 | 18.5 | -4.95 | 
O=C(N1CCCC1)N1Cc2nccn2CC(CN2CCCC2)C1 (stereo not given) | 0.719 | 5.41 | 7.93 | -1.18 | -5.77 | -0.955 | 25.8 | -2.41 | -1.08 | 10.3 | -2.63 | 
COc1cc(CNC(=O)NCCCF)cc(Br)c1OC | -5.95 | -2.67 | 3.23 | -1.26 | -2.24 | 0 | -0.174 | 25.5 | 1.64 | 1.24 | 1.39 | 
